Screening results deposited in PubChem BioAssay by National Center for Advancing Translational Sciences (NCATS).
Hits are enriched below; roughly 21% of the tested compounds scored in any of these assays.
Pf growth 48h = P. falciparum growth inhibition at 48 hours (one generation) | P. falciparum luciferase growth in erythrocytes, 48 h | Potency, µM (highest dose often 28.7 µM), for the others: at the top dose activity change, negative = inhibition, most hits filed as inhibitors | 310,000 compounds, 5.9% hits; active means well fitted inhibition curve with a large enough effect; inconclusive means small, poorly fitted or top-dose-only effect, or another doubt; inactive means no such curve, though single readings can be large or run the other way; further: potency means the concentration at half of the fitted maximal effect; on the % scale 0 is the no-effect control and ±100 the full control effect
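Luciferase-expressing P. falciparum in infected erythrocytes (2% hematocrit, 0.1% parasitemia final) in RPMI 1640/0.5% Albumax were exposed to compound for 48 hours at 37 C, 5% CO2; growth read as luminescence.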
SARS PLpro yeast = SARS-CoV PLP inhibition in yeast; S. cerevisiae expressing SARS-CoV PLpro, growth rescue; Potency, µM (highest dose often 32.9 µM), for the others: at the highest dose activity, positive = growth rescue, most hits filed as activators; 330,000 compounds, 0.19% hits; AID 485353; further: potency means the concentration at half of the fitted maximal effect; 0% is about no effect; nearly all actives have a fitted effect of over 55% in size
NS1 inh = influenza NS1 inhibition. Potency, µM (series often up to 46.1 µM), for the others: at the top dose activity, positive = more growth. 270,000 compounds, 0.4% hits; further: potency means the concentration at half of the fitted maximal effect; actives are rising curves; nearly all actives have a fitted effect of over 50% in size
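OD600 was taken as the measure of yeast growth restored by compound in an NS1-expressing S. cerevisiae strain. Cells had been washed out of glucose medium and diluted 1:100 into galactose -URA medium, pH 6.0.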
Pf growth 96h = P. falciparum growth inhibition at 96 hours. P. falciparum luciferase reporter growth, 96 h. Potency, µM (highest dose often 28.7 µM), for inactives: at the top dose activity change, negative = inhibition, most hits filed as inhibitors. 320,000 compounds, 6.9% hits. AID 504834; active means well fitted inhibition curve with a large enough effect; inconclusive means small, poorly fitted or top-dose-only effect, or another doubt; inactive means no such curve, though single readings can be large or run the other way; further: potency means the concentration at half of the fitted maximal effect; on the % scale 0 is the no-effect control and ±100 the full control effect
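Erythrocytes infected with luciferase-expressing P. falciparum were dispensed at 2% hematocrit and 0.05% parasitemia (final), then incubated with compounds 96 hours at 37 C in 5% CO2. Luminescence after detection reagent addition reported growth.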
CHX counter = counter-screen hit for Shiga toxin inhibitors, cycloheximide; cell reporter, cycloheximide protein synthesis inhibition counterscreen; max response, %; 300,000 compounds, 12% hits; AID 2314; in the data active means max response mostly above about 13%, no sharp cut-off; inactive means mostly below about 14%; further: read at 38.3 µM for the half of the compounds with a filed dose; 0% is about no effect
Shiga toxin inh = inhibitors of Shiga toxin in Vero cells. inhibition, % at 38.7 µM. AID 2315. Vero cells, Shiga toxin protein synthesis inhibition reporter. 290,000 compounds, 9.2% hits; in the data active means inhibition mostly above about 28%, no sharp cut-off; inactive means mostly below about 43%; further: 0% is about no effect
An asterisk follows results filed as active; ? = inconclusive; . = no result shown; [ ] = dose if it differs, or a comment. Unless noted, the call rests on the fitted dose curve.

SMILES	Pf growth 48h	SARS PLpro yeast	NS1 inh	Pf growth 96h	CHX counter	Shiga toxin inh
CCc1cc(/C(Cc2ccccn2)=N\O)c(O)cc1O	.	13.2%	4.7%	61.1%	-4.4	-17.9
COCCNC(=O)c1cc(-c2cccs2)on1	108.5%	-3.8%	0.2%	10.8%	34.1*	100.6*
Cc1ccccc1OCCC(=O)Nc1cc(S(=O)(=O)N2CCOCC2)ccc1OC(C)C	14.7µM*	0.8%	-6.3%	13.1µM*	0.3	-10.4
O=C(Nc1ccccc1SCC1CSc2nc3ccccc3c(=O)n21)c1cccc(Cl)c1 (stereo not given)	10.4µM*	-0.7%	-7.2%	?	-5.0	8.0
CSCCC(NC(=O)c1cccc(C)c1)C(=O)OCC(=O)Nc1c(C)nn(-c2ccccc2)c1C (stereo not given)	8.5%	2.2%	.	48.9%	.	.
Cc1ccnc(NC(=O)Cc2ccc([N+](=O)[O-])cc2)c1	17.3%	0.8%	1.2%	14.7%	18.8*	57.9
CCOC(=O)CNC(=O)CNC(=O)c1ccc(OC(C)C)cc1	34.9%	1.2%	-1.2%	37.5%	24.4*	36.7
O=C1Cc2ccccc2N1c1c(Cl)cccc1Cl	-28.9%	5.5%	10.0%	3.29µM*	-2.9	3.1
COc1cc2oc(=O)cc(-c3ccc(-c4ccc(NC(C)=O)cc4)cc3)c2c(OC)c1OC	.	.	.	.	53.2*	81.2*
COCCNc1c(-c2ccc(OC)cc2)nc2ccc(Cl)cn12	20.0%	-1.1%	-7.6%	-4.7%	29.1	61.7*
CC12CCC(=O)N1C(C(=O)Nc1cc(C(F)(F)F)ccc1N1CCCCC1)CS2 (stereo not given)	9.28µM*	2.5%	.	?	.	.
CCOc1ccc(OCCC(=O)OCC(=O)NNC(=O)c2ccccc2)cc1	-6.8%	0.3%	.	?	.	.
O=C1c2ccccc2C(Nc2ccc(Cl)cn2)N1Cc1ccccc1 (stereo not given)	.	-27.9%	-131.8%	?	-3.1	-4.7
CSc1ccc(Cl)c(C(=O)NCCCn2ccnc2)c1	-2.2%	0.8%	1.7%	18.4%	1.9	-7.2
Cc1cccc(C)c1Nc1nnc(SC(C)C(=O)Nc2c(C)n(C)n(-c3ccccc3)c2=O)s1 (stereo not given)	-7.5%	1.7%	-0.9%	?	-2.5	9.7
CO/N=C/NC(=O)C1=NOC(CNc2ncc(C(F)(F)F)cc2Cl)C1 (stereo not given)	6.8%	.	12.1%	4.4%	0.8	-9.8
COc1ccc(C)cc1N(C(=O)c1ccco1)C(C(=O)NC1CCCC1)c1ccc(N2CCOCC2)cc1 (stereo not given)	?	-1.1%	-1.2%	?	-1.9	-1.7
O=C(NCc1ccc2c(c1)OCO2)c1nc(S(=O)(=O)Cc2ccccc2F)ncc1Cl	28.7%	14.2%	-1.8%	70.1%	25.7*	25.9
Cc1cccc(-n2ccnc2SCC(=O)N2CCCc3ccccc32)c1C	-10.6%	23.3%	-14.9%	-28.7%	10.3	-14.4
CN(C)CCNC(=O)C(=O)Nc1ccc2c(c1)N(S(=O)(=O)c1cccs1)CCC2	?	0.0%	.	13.1µM*	.	.
O=C(CC(=O)NC1CCCCC1)N/N=C/c1ccc(Cl)cc1	0.1%	4.4%	1.5%	4.65µM*	8.0	-16.7
COC(=O)c1ccc(NC(=O)C2CC(=O)N(c3ccc(C)cc3)C2)cc1 (stereo not given)	10.4%	4.6%	-5.4%[9.22 µM]	25.2%	16.7*	21.2
O=C(O)/C=C\C(=O)Nc1ccc2c(c1)C(=O)c1cc(F)ccc1-2	.	.	5.2%	.	.	.
CC(=O)N1N=C(c2ccc(C)cc2)OC1c1ccc(Br)cc1 (stereo not given)	72.6%	0.7%	3.5%	-12.7%	17.4*	29.8
O=C(NCc1ccccc1)[C@@H]1C[C@H]1[C@@H](NP(=O)(c1ccccc1)c1ccccc1)c1ccccc1	?	1.5%	0.4%	14.7µM*	-2.9	-16.0
SMILES	Pf growth 48h	SARS PLpro yeast	NS1 inh	Pf growth 96h	CHX counter	Shiga toxin inh
O=C(COc1ccc(Cl)cc1)NNC(=O)C(=O)NC1CCCCC1	?	-0.3%	-2.7%	-26.3%	-0.6	-15.8
CCOC(=O)c1csc(-c2ccc([N+](=O)[O-])cc2)n1	60.5%	0.2%	.	28.4%	40.3*	89.6*
COc1ccccc1-c1ccc(NC2CCCCC2)nn1	122.1%	-21.1%	-42.2%	80.7%	30.8*	72.3*
O=C1c2ccccc2C(=O)C1c1ccncc1	226.8%	-8.5%	-4.6%	.	22.2*	46.2
Cc1cc(C)c2nc(N3CCC(C(=O)NCCCN4CCCCC4)CC3)sc2c1	.	9.8%	1.4%	.	4.9	18.2
Cc1ccc(NS(=O)(=O)c2cc(-c3cc(C)no3)ccc2C(C)C)nc1	-7.0%	4.5%	-5.4%	-29.2%	10.6	-0.9
Cc1cc(=O)n2nc(N3CCC(C(=O)NCc4cccc(Cl)c4)CC3)sc2n1	?	-1.7%	10.7%	-19.5%	-7.3	1.9
